# Pf apPOL block – Pf-apPOL DNA polymerase inhibition; Recombinant Pf-apPOL, molecular beacon fluorescence, 1.5 h; inhibition, % at 10 µM; 0.25% of 210,000 active; AID 1794808
# mHTT CaM bind – mHTT-calmodulin interaction abrogation | P42858 | AlphaScreen His-mHTT/GST-CaM binding, luminescence | 3.6% of 190,000 active | inhibition, % at 15 µM;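 further: 0% = both proteins with DMSO and 100% = one protein alone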
# Active calls of the source: *; i = inactive; . = not tested or not shown; + = active, no number. In the library only some 3.6% were active in any assay of this set; here they are far more common. No stated cut-off is given here; in the data, active means inhibition above about 50%; inactive means the rest.
SMILES,Pf apPOL block,mHTT CaM bind
CCCCC[C@H]1CN(CCc2ccccc2)C(=O)[C@@H]1CC(=O)NCc1ccc(OC)cc1,-5.2,75.1*
CCCC(=O)Nc1ccc(S(=O)(=O)NC(C)=O)cc1,-1.6,-2.5
CC(C)C1C(=O)N(Cc2cn(CCC3OCCCO3)nn2)CCS(=O)(=O)N1Cc1ccc(-c2ccncc2)cc1 (configuration not stated),-7.3,16.6
CC12C=CC(O1)C1C(=O)N(c3ccc(Cl)cc3[N+](=O)[O-])C(=O)C12 (configuration not stated),-4.1,5.0
O=[N+]([O-])c1ccc(N2CCN(c3cccc(C(F)(F)F)c3)CC2)s1,-1.1,38.0
O=C(Nc1cccc(Cl)c1)N1CCC2(CC1)Nc1cc(F)ccc1-n1cccc12,1.3,94.2*
Cc1ccc([N+](=O)[O-])c2c3c([nH]c12)C(=NCCO)CCC3,1.0,22.0
Cc1cc(NC(=O)c2cccc([N+](=O)[O-])c2)ccc1O,1.9,1.6
COc1ccccc1N1CCN(CC(O)COc2ccc(C)c(C)c2)CC1 (configuration not stated),-2.2,38.4
O=C(C1CCCN(c2cn[nH]c(=O)c2)C1)N1CCc2ccccc2C1 (configuration not stated),-4.7,-6.7
COc1cc(OC)cc(C(=O)N2CCc3c(c(C(=O)NCc4ccccc4)nn3C)C2)c1,-3.2,74.8*
Cc1ccc(NC(=O)N2CCn3cccc3C2Cc2ccccc2)cc1F (configuration not stated),2.7,4.3
CC(=O)Nc1ccc(OCc2cn(CC(=O)c3ccc(O)cc3)nn2)cc1,33.5,52.4*
COc1ccc(C(=O)CSc2nnc(-c3ccco3)c(-c3ccco3)n2)cc1,-1.5,95.0*
C=CCOC(=O)Oc1ccc2c(=O)c(-c3ccccc3OC)coc2c1,7.9,23.0
O=C(Nc1ccc2c(c1)C(=O)NCC2)c1cccc(Br)c1,-11.9,-7.8
O=C(NCc1ccccc1)O[C@H]1[C@H](Cc2ccccc2)NS(=O)(=O)[C@H]2C[C@@H]3C=C[C@]12O3,-2.4,19.1
COc1cccc(/C=C2/SC(=Nc3ccccc3Cl)NC2=O)c1,-55.0,52.0*
CCN(CC)C(=O)CNC(=O)c1nn(-c2ccc(OC)c(OC)c2)c(=O)c2ccccc12,-8.2,9.0
COc1cccc(-c2nc(C3CCN(C(=O)c4ccc(Br)cc4)CC3)no2)c1,1.8,48.6
COc1ccccc1NC(=O)c1cccc(N2CCNC(c3ccccc3)C2)n1 (configuration not stated),-8.7,71.9*
O=C(COc1ccccc1)NC(c1ccccc1)c1cc(Cl)c2cccnc2c1O (configuration not stated),-1.8,100.0*
CSc1cccc(NC(=O)N2CCC(N3CCN(Cc4ccc(C)cc4)C3=O)CC2)c1,1.4,13.5
Cc1ccc(CCNC(=O)c2c[nH]n3c(=O)c(Cc4ccccc4F)c(C)nc23)cc1,-14.7,31.0
Cc1nc2cc(N3CC(C(=O)Nc4ccc(F)c(C)c4)CC3=O)ccc2o1 (configuration not stated),-3.3,1.3
SMILES,Pf apPOL block,mHTT CaM bind
Cc1cc(=O)n(C(NC(=O)c2ccccc2)C(=O)c2ccccc2)cn1 (configuration not stated),-1.7,-3.0
Cc1ccc(C2C3=C(CC(C)(C)CC3=O)N=C3c4ccccc4C(=O)C32)cc1 (configuration not stated),30.1,62.0*
O=C(O)c1cc(N2C(=O)/C(=C/c3ccc(Cl)cc3)C=C2c2ccccc2)ccc1O,-2.9,74.0*
CCCCN(C)CCNC(=O)CN1C(=O)/C(=C/c2cccc(Cl)c2)Sc2ccccc21,-15.3,19.0
Cc1cc(NC(=O)CSc2nc3ccccc3s2)no1,-0.1,-24.3
COc1ccc(C(CCN2CCCCC2)c2c(OC)cc(OC)c3c(-c4ccccc4)cc(=O)oc23)cc1 (configuration not stated),-7.7,99.4*
O=C(O)c1ccccc1N=Cc1nc(-c2ccccc2F)oc1O,96.2*,9.0
CCOc1ccc2c(=O)c(-c3ccccc3OC)coc2c1,-6.2,2.1
O=c1ccn(-c2ccc(F)cc2)nc1-c1ccn[nH]1,-2.4,.
Cc1cccc(C)c1NC(=O)CN1C(=O)c2ccc([N+](=O)[O-])cc2C1=O,-0.1,0.0
c1ccc(C(c2c[nH]c3ccccc23)c2c[nH]c3ccccc23)nc1,-9.8,73.7*
FC(F)(F)c1cccc(Cc2cccc(C(F)(F)F)c2)c1,-0.1,.
CCCc1oc2cc(OCC(=O)OC)c(CC)cc2c(=O)c1-c1ccc2c(c1)OCCCO2,-0.8,-1.1
OCCn1c(-c2ccc(Cl)c(Cl)c2)csc1=Nc1ccccc1,13.9,100.0*
CC(=O)Nc1ccc(NC(=O)c2ccc(Cl)cc2Cl)cc1,-8.0,-9.1
Cc1cccc(N=Cc2cc(I)cc(I)c2O)c1,-2.2,11.0
O=C(Nc1cc(Cl)ccc1O)c1ccc(Br)cc1,7.2,-0.3
O=C(CN1C(=O)C(c2ccccc2)=NC12CCCCCC2)Nc1ccc(Cl)cc1,-7.3,99.6*
Cc1ccnc(NC(c2cccc(O)c2)c2ccc3ccc(C)nc3c2O)c1 (configuration not stated),-4.9,93.0*
CCOc1ccccc1OCCOc1ccc(C=O)cc1OC,-10.0,-4.5
CCc1nccn1Cc1noc(-c2ccc(C)c(C)c2)n1,5.6,4.4
C=CCC1(O)CC(C)(C)NC(C)(C)C1,.,-0.1
Cc1ccc(C2=NN(C(=O)CN3CCCC3)C(c3ccc4c(c3)OCO4)C2)cc1 (configuration not stated),-7.2,31.5
COc1ccc(C)cc1NC(=O)C1c2cc(OC)c(OC)cc2C(=O)N2CCc3ccccc3C12 (configuration not stated),-7.8,57.0*
CC(C)C(=O)NC(c1ccccc1Cl)c1ccc2cccnc2c1O (configuration not stated),8.4,100.0*
SMILES,Pf apPOL block,mHTT CaM bind
COc1ccc(C2CC(C(F)(F)F)n3nc(C(=O)N(C)Cc4ccccc4)c(Cl)c3N2)cc1 (configuration not stated),-3.8,89.0*
O=C(CN1CCCC1)N1N=C(c2cccc(F)c2)CC1c1ccc2c(c1)OCO2 (configuration not stated),-4.3,97.6*
O=C(Nc1cccc2ccc(-n3ccnc3)nc12)c1ccccc1Cl,1.3,61.8*
C=CCOc1c(OC)cccc1C1CC(=O)Nc2n[nH]c(C)c21 (configuration not stated),-1.1,-3.7
CNC(=O)N1CCCN(C2CCN(Cc3ccc(F)cc3)C2=O)CC1 (configuration not stated),1.0,1.0
CCn1ccc(C(=O)N2CCCC3(C2)Nc2ccccc2NC3=NCc2ccccc2)n1 (configuration not stated),-6.3,15.8
COc1cc(OC)c(OC)cc1C=C1Oc2c(ccc3c2CN(CCN2CCOCC2)CO3)C1=O,-9.4,30.5
CCn1ccc2oc(C)c(C(=O)N3CCC(Cc4ccccc4)CC3)c2c1=O,0.7,93.3*
COCCCNC(=O)C1(C)CCC(=O)N1Cc1cccc(OC)c1 (configuration not stated),-1.2,-2.4
O=C(Nc1nccs1)C(=O)NC1CCCC1,5.4,-3.1
O=C(c1ccc([N+](=O)[O-])cc1)N1N=C(C2CC2)CC1(O)C(F)F (configuration not stated),-5.4,10.0
Cc1ccc(O)c(-c2cc(-c3cccs3)[nH]n2)c1,3.4,56.0*
COc1cc([N+](=O)[O-])ccc1-c1ccc(/C=C2/C(=O)N(c3cccc(Cl)c3)N=C2C)o1,-7.0,0.0
Cn1nnc2c(NCCC3=CCCCC3)ncnc21,-4.9,-15.4

# Assay outcomes from PubChem.
